Test results reported in PubChem BioAssay AID1159580 (chemical genetic matrix, 2015).
Several values for one entry are separate records, joined by “and”; a condition that tells them apart may be missing. Identical values can stand only once. About 2,000 (36%) of roughly 5,500 compounds were called active. Not shown: some 18% with an inconclusive outcome. Cut-off read from the data, not from the text of the source: active = normalized growth mostly below about 0.91 (no sharp cut-off); inconclusive = no clear call, values can overlap the other calls; inactive = mostly above about 0.92. This is one part of the list.

Test: chemical genetic growth profiling, strain panel (AID 1159580);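 note: tested at 20 µM; growth read once vehicle control cultures reached saturation at 30 °C; 1 = growth at the plate median or of vehicle wells; lower values mean less growth of the strain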
Details: S. cerevisiae deletion strains, growth OD

Measured: normalized growth

Cc1cc(O)c2c(c1)C(=O)c1cccc(O)c1C2=O
active: locus YDR137W, strain rgp1, stronger effect = lower value 0.791 | locus YDR195W, strain ref2 1.18 [resistant] | locus YLR262C, strain YPT6 (second series), stronger effect = lower value 0.857 | locus YOR270C, strain vph1, stronger effect = lower value 0.772 | locus YPL051W, strain arl3, stronger effect = lower value 0.891
inactive: locus YAL013W, strain DEP1, stronger effect = lower value 0.971 | locus YAL021C, strain ccr4, stronger effect = lower value 0.991 | locus YAL026C, strain drs2, stronger effect = lower value 0.974 | locus YAL030W, strain snc1, stronger effect = lower value 1 | locus YBL061C, strain skt5, stronger effect = lower value 0.999 | locus YBR009C, strain hhf1, stronger effect = lower value 0.98 | locus YBR021W, strain FUR4, stronger effect = lower value 1.05 | locus YBR023C, strain chs3, stronger effect = lower value 1.01 | locus YBR171W, strain sec66, stronger effect = lower value 0.996 | locus YBR229C, strain ROT2, stronger effect = lower value 0.996 | locus YBR231C, strain swc5, stronger effect = lower value 0.967 | locus YBR279W, strain paf1, stronger effect = lower value 1 | locus YCL011C, strain gbp2, stronger effect = lower value 1 | locus YCL016C, strain dcc1, stronger effect = lower value 1 | locus YCL029C, strain bik1, stronger effect = lower value 0.992 | locus YCL061C, strain MRC1, stronger effect = lower value 1 | locus YCL069W, strain vba3, stronger effect = lower value 1 | locus YCR088W, strain abp1, stronger effect = lower value 1 | locus YDL005C, strain med2, stronger effect = lower value 1.01 | locus YDL035C, strain GPR1, stronger effect = lower value 0.975 | locus YDL040C, strain nat1, stronger effect = lower value 0.985 | locus YDL074C, strain BRE1, stronger effect = lower value 0.935 | locus YDL101C, strain DUN1, stronger effect = lower value 0.997 | locus YDL185W, strain tfp1, stronger effect = lower value 0.987 | locus YDL192W, strain arf1, stronger effect = lower value 0.967 | locus YDR001C, strain nth1, stronger effect = lower value 0.998 | locus YDR069C, strain doa4, stronger effect = lower value 0.99 | locus YDR101C, strain arx1, stronger effect = lower value 0.975 | locus YDR159W, strain sac3, stronger effect = lower value 1 | locus YDR162C, strain NBP2, stronger effect = lower value 0.969 | locus YDR297W, strain sur2, stronger effect = lower value 0.999 | locus YDR318W, strain mcm21, stronger effect = lower value 0.989 | locus YDR334W, strain swr1, stronger effect = lower value 0.993 | locus YDR335W, strain msn5, stronger effect = lower value 0.989 | locus YDR388W, stronger effect = lower value 0.994 | locus YDR392W, strain spt3, stronger effect = lower value 0.82 | locus YDR502C, strain sam2, stronger effect = lower value 1.01 | locus YEL003W, strain gim4, stronger effect = lower value 0.988 | locus YEL037C, strain rad23, stronger effect = lower value 0.982 | locus YEL061C, strain CIN8 (second series), stronger effect = lower value 0.99 | locus YEL061C, strain CIN8, stronger effect = lower value 0.993 | locus YER015W, strain faa2, stronger effect = lower value 1.01 | locus YER016W, strain bim1, stronger effect = lower value 1 | locus YER110C, stronger effect = lower value 1 | locus YER111C, strain swi4, stronger effect = lower value 1 | locus YER155C, strain BEM2 (second series), stronger effect = lower value 0.985 | locus YER155C, strain BEM2, stronger effect = lower value 1.01 | locus YER167W, strain BCK2, stronger effect = lower value 0.995 | locus YFR010W, strain ubp6, stronger effect = lower value 0.971 | locus YGL078C, strain dbp3, stronger effect = lower value 1.02 | locus YGL086W, strain mad1, stronger effect = lower value 0.965 | locus YGL167C, strain pmr1, stronger effect = lower value 0.987 | locus YGL173C, strain kem1, stronger effect = lower value 1 | locus YGL227W, strain vid30, stronger effect = lower value 1.01 | locus YGL240W, strain doc1, stronger effect = lower value 0.963 | locus YGL248W, strain PDE1, stronger effect = lower value 0.981 | locus YGL253W, strain hxk2, stronger effect = lower value 0.985 | locus YGR078C, strain PAC10, stronger effect = lower value 0.964 | locus YGR135W, strain pre9, stronger effect = lower value 1.01 | locus YGR252W, strain gcn5, stronger effect = lower value 1.03 | locus YHR013C, strain ard1, stronger effect = lower value 1 | locus YHR027C, strain rpn1, stronger effect = lower value 0.998 | locus YHR030C, strain SLT2, stronger effect = lower value 0.981 and 1.02 | locus YHR079C, strain IRE1 (second series), stronger effect = lower value 0.995 | locus YHR079C, strain IRE1, stronger effect = lower value 1.06 | locus YHR094C, strain hxt1, stronger effect = lower value 1.01 | locus YHR129C, strain ARP1, stronger effect = lower value 1 | locus YHR142W, strain chs7, stronger effect = lower value 0.964 | locus YHR200W, strain rpn10, stronger effect = lower value 0.994 | locus YIL066C, strain RNR3, stronger effect = lower value 0.991 | locus YIL073C, strain SPO22, stronger effect = lower value 0.935 | locus YIL125W, strain kgd1, stronger effect = lower value 1 | locus YIR030C, strain dcg1, stronger effect = lower value 1.01 | locus YJL092W, strain hpr5, stronger effect = lower value 1.01 | locus YJL095W, strain BCK1 (second series), stronger effect = lower value 0.999 | locus YJL095W, strain BCK1, stronger effect = lower value 0.914 and 1.05 | locus YJL115W, strain asf1, stronger effect = lower value 0.996 | locus YJL129C, strain trk1, stronger effect = lower value 1.01 | locus YJL134W, strain LCB3, stronger effect = lower value 1 | locus YJL154C, strain vps35, stronger effect = lower value 0.997 | locus YJL164C, strain tpk1, stronger effect = lower value 0.996 | locus YJL166W, strain qcr8, stronger effect = lower value 0.983 | locus YJL168C, strain set2, stronger effect = lower value 1 | locus YJL187C, strain SWE1 (second series), stronger effect = lower value 0.954 | locus YJL187C, strain SWE1, stronger effect = lower value 0.995 | locus YJR043C, strain POL32, stronger effect = lower value 0.977 | locus YJR066W, strain TOR1, stronger effect = lower value 0.979 | locus YKL009W, strain mrt4, stronger effect = lower value 1.02 | locus YKL068W, stronger effect = lower value 1.02 | locus YKL085W, strain MDH1 (second series), stronger effect = lower value 1.01 | locus YKL085W, strain MDH1, stronger effect = lower value 1.01 | locus YKL160W, strain elf1, stronger effect = lower value 0.995 | locus YKL190W, strain CNB1, stronger effect = lower value 0.991 | locus YKR001C, strain vps1, stronger effect = lower value 0.928 | locus YKR026C, strain gcn3, stronger effect = lower value 1.02 | locus YKR091W, strain srl3, stronger effect = lower value 1 | locus YLL001W, strain dnm1, stronger effect = lower value 1.01 | locus YLL026W, stronger effect = lower value 1 | locus YLL041C, strain sdh2, stronger effect = lower value 1.01 | locus YLR027C, strain aat2, stronger effect = lower value 1.01 | locus YLR039C, strain RIC1, stronger effect = lower value 0.818 | locus YLR058C, strain SHM2, stronger effect = lower value 0.972 | locus YLR102C, strain apc9, stronger effect = lower value 1.01 | locus YLR113W, strain HOG1, stronger effect = lower value 1.07 | locus YLR221C, strain rsa3, stronger effect = lower value 1.01 | locus YLR258W, strain gsy2, stronger effect = lower value 0.991 | locus YLR268W, strain sec22, stronger effect = lower value 0.933 | locus YLR320W, strain mms22, stronger effect = lower value 0.949 | locus YLR330W, strain CHS5, stronger effect = lower value 0.986 | locus YLR342W, strain FKS1 (second series), stronger effect = lower value 0.984 | locus YLR342W, strain FKS1, stronger effect = lower value 1.01 | locus YLR357W, strain rsc2, stronger effect = lower value 1.03 | locus YLR370C, strain arc18, stronger effect = lower value 1.02 | locus YLR371W, strain rom2, stronger effect = lower value 0.963 | locus YLR384C, strain iki3, stronger effect = lower value 0.998 | locus YLR418C, strain cdc73, stronger effect = lower value 0.936 | locus YML016C, strain PPZ1, stronger effect = lower value 0.997 | locus YML032C, strain rad52, stronger effect = lower value 0.935 | locus YML120C, strain ndi1, stronger effect = lower value 0.998 | locus YML124C, strain tub3, stronger effect = lower value 1.01 | locus YMR058W, strain fet3, stronger effect = lower value 0.98 | locus YMR078C, strain ctf18, stronger effect = lower value 0.988 | locus YMR125W, strain sto1, stronger effect = lower value 1.05 | locus YMR129W, stronger effect = lower value 0.999 | locus YMR205C, strain PFK2, stronger effect = lower value 1.03 | locus YMR223W, strain ubp8, stronger effect = lower value 0.968 | locus YMR231W, strain pep5, stronger effect = lower value 0.999 | locus YMR263W, strain SAP30, stronger effect = lower value 0.982 | locus YMR307W, strain GAS1, stronger effect = lower value 0.883 | locus YNL067W, strain RPL9B, stronger effect = lower value 0.99 | locus YNL071W, strain lat1, stronger effect = lower value 0.996 | locus YNL183C, strain NPR1, stronger effect = lower value 0.974 | locus YNL209W, strain ssb2, stronger effect = lower value 0.988 | locus YNL233W, strain BNI4, stronger effect = lower value 0.966 | locus YNL248C, strain rpa49, stronger effect = lower value 0.948 | locus YNL250W, strain rad50, stronger effect = lower value 1.04 | locus YNL271C, strain bni1, stronger effect = lower value 1 | locus YNL298W, strain CLA4, stronger effect = lower value 1.02 | locus YNL307C, strain MCK1, stronger effect = lower value 1.01 | locus YNL322C, strain KRE1 (second series), stronger effect = lower value 1.02 | locus YNR049C, strain mso1, stronger effect = lower value 1.01 | locus YNR052C, strain pop2, stronger effect = lower value 0.961 | locus YOL012C, strain htz1 1.1 | locus YOL147C, strain pex11, stronger effect = lower value 0.994 | locus YOR001W, strain rrp6, stronger effect = lower value 0.983 | locus YOR061W, strain CKA2, stronger effect = lower value 1 | locus YOR069W, strain VPS5, stronger effect = lower value 0.999 | locus YOR070C, strain gyp1, stronger effect = lower value 1.02 | locus YOR080W, strain dia2, stronger effect = lower value 0.996 | locus YOR083W, strain WHI5, stronger effect = lower value 0.999 | locus YOR106W, strain vam3, stronger effect = lower value 0.965 | locus YOR136W, strain idh2, stronger effect = lower value 1.01 | locus YOR144C, strain elg1, stronger effect = lower value 0.998 | locus YOR184W, strain ser1, stronger effect = lower value 0.946 | locus YOR231W, strain MKK1, stronger effect = lower value 1.09 | locus YOR265W, strain rbl2, stronger effect = lower value 0.996 | locus YOR290C, strain snf2, stronger effect = lower value 0.967 | locus YOR316C, strain cot1, stronger effect = lower value 1.02 | locus YPL078C, strain atp4, stronger effect = lower value 0.96 | locus YPL106C, strain sse1, stronger effect = lower value 0.974 | locus YPL240C, strain hsp82, stronger effect = lower value 1 | locus YPL256C, strain CLN2, stronger effect = lower value 1.09 | locus YPR119W, strain clb2, stronger effect = lower value 1 | locus YPR141C, strain kar3, stronger effect = lower value 1.03 | locus YPR163C, strain tif3, stronger effect = lower value 1 | locus YPR167C, strain met16, stronger effect = lower value 0.998 | strain wtn01, stronger effect = lower value 0.97
